Data on five compounds can be found in PubChem BioAssay (NCATS).

SMILES strings stand for the structures. Results filed as inconclusive are left out. Activity calls are given as the source filed them. Unless noted, the rule behind the calls is not given here.

Assay [1] is described as follows: qHTS profiling of the MIPE4 collection as inhibitors of Plasmodium falciparum (3D7) proliferation (AID 743344).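 Note: scaled between DMSO vehicle wells and 0.29 µM artemisinin as full inhibition.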 As to conditions: P. falciparum 3D7 in erythrocytes, SYBR Green DNA fluorescence, 72 h; at 28.5 µM unless noted. The gist of the method: (§1)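 Erythrocytes infected with P. falciparum (0.3% parasitemia, 2.5% hematocrit) incubated with compounds 72 h at 37 C, 5% CO2. Lysis with saponin/Triton buffer containing SYBR Green I, overnight at room temperature in the dark; DNA fluorescence (485/535 nm) normalised to 0.29 uM artemisinin and DMSO.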
In general terms: In qHTS, concentration-response curves come from the screen itself.

A short description of assay [2]: qHTS profiling of the MIPE4 collection as inhibitors of Plasmodium falciparum (DD2) proliferation (AID 743345). As to conditions: P. falciparum Dd2 in erythrocytes, SYBR Green DNA, 72 h; at 28.5 µM unless noted. The gist of the method:
as §1

A short description of assay [3]: qHTS profiling of the MIPE4 collection as inhibitors of Plasmodium falciparum (DD2) proliferation (Rep 2) (AID 743346). As to conditions: P. falciparum Dd2 in erythrocytes, SYBR Green DNA, 72 h; at 28.5 µM unless noted. The gist of the method: as §1
Assay [4] can be described thus: qHTS profiling of the MIPE4 collection as inhibitors of Plasmodium falciparum (HB3) proliferation (AID 743347).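 Note: plate controls were DMSO vehicle wells for no effect and artemisinin wells for full effect.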 As to conditions: P. falciparum HB3 in erythrocytes, SYBR Green DNA, 72 h; at 28.5 µM unless noted. In a few lines:
as §1

The nature of assay [5]: High-throughput drug toxicity screening in the BPDCN cell line Gen2.2 (AID 1224824).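 Note: cells exposed to compounds for 48 h before reading.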 As to conditions: Gen2.2 BPDCN cells; at 45.8 µM (top of the series) unless noted. In a few lines: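 Gen2.2 cells, 500 per well in phenol red-free RPMI with 10% FBS, exposed to compounds 48 h at 37 C, 5% CO2; viability by CellTiter-Glo luminescence. Percent activity scaled to DMSO (100%) and 9.2 uM bortezomib final (0%).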

The nature of assay [6]: High-throughput drug toxicity screening in the BPDCN cell line Cal-1 (AID 1224825). As to conditions: Cal-1 BPDCN cell viability, qHTS; at 45.8 µM (top of the series) unless noted. The gist of the method:
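Exponentially growing Cal-1 cells, 500 per well in phenol red-free RPMI with 10% FBS, were exposed to compounds for 48 h at 37 °C, 5% CO2. Viability was read by CellTiter-Glo luminescence and normalised to DMSO (100%) and 9.2 uM bortezomib (0%).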

Assay [7] can be described thus: qHTS assay for measurement of the activity of small molecule inhibitors on Zika virus induced Caspase-3 activity in human astrocytoma cells (AID 1224859; active = well fitted curve in the direction sought with a large enough effect; an effect the other way counts as inactive or inconclusive;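 note: plate controls were ZIKV-infected untreated cells for no effect and uninfected cells for full effect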). The gist of the method: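 Luminescent caspase-3/7 read-out (30 min reagent, room temperature) in human SNB-19 cells infected 6 h with ZIKV (2 FFU/cell) after 1 h compound pre-incubation; Data were normalised to uninfected and infected wells.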

Assay [8] is described as follows: qHTS Screen of the MIPE 4.0 Collection Against Ewings Sarcoma (RDES) (AID 1259252; active = well fitted curve in the direction sought with a large enough effect; an effect the other way counts as inactive or inconclusive; note: nearly all actives have a fitted effect of over 35% in size; note: potency is the fitted concentration of half-maximal effect). In a few lines: (§2)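 Measured: ATP luminescence (CellTiter-Glo) 10 min after reagent addition, following 48 h drug treatment. Relative luciferase units converted to percent activity, with no-cell wells as full and DMSO wells as zero inhibition.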
Assay [9] can be described thus: qHTS Screen of the MIPE 4.0 Collection Against Ewings Sarcoma (TC71) (AID 1259253; active = well fitted curve in the direction sought with a large enough effect; an effect the other way counts as inactive or inconclusive; note: nearly all actives have a fitted effect of over 40% in size; note: potency is the fitted concentration of half-maximal effect). The gist of the method: as §2
Assay [10] is described as follows: qHTS Screen of the MIPE 4.0 Collection Against Ewings Sarcoma (EW8) (AID 1259255; active = well fitted curve in the direction sought with a large enough effect; an effect the other way counts as inactive or inconclusive; note: nearly all actives have a fitted effect of over 35% in size; note: potency is the fitted concentration of half-maximal effect;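 for viability: 100% = DMSO-treated cells and 0% = medium-only wells without cells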). In a few lines: as §2
The nature of assay [11]: qHTS assay for measurement of the activity of small molecule inhibitors on Zika virus induced Caspase-3 activity in human iPSC derived neural progenitor cells (hNPCs) (AID 1224857; active = well fitted curve in the direction sought with a large enough effect; an effect the other way counts as inactive or inconclusive; note: % of control where 0% means no effect; nearly all actives have a fitted effect of over 65% in size). In a few lines:
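Percent inhibition of virus-induced caspase-3/7 luminescence (Caspase-Glo), scaled between uninfected cells and Zika-infected cells. hNPCs received compound 1 hr before ZIKV at 2 FFU/cell, with 6 hours infection at 37 C.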

The target in assay [12] is T1, Hexokinase-4 (Homo sapiens) + Glucokinase regulatory protein (Homo sapiens) (UniProt P35557+Q14397). Description: qHTS assay for inhibitors of recombinant human GCK-GKRP interaction: Diaphorase-coupled assay (AID 743205; active = well fitted curve in the direction sought with a large enough effect; an effect the other way counts as inactive or inconclusive). In a few lines: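 Compounds pre-incubated 20 min with substrate, then 10 nM GST-GCK with 10 nM FLAG-GKRP added. GCK activity coupled via G6PDH and diaphorase to resorufin (5 mM glucose, 0.4 mM ATP, 0.15 mM NADP+, pH 7.6), read kinetically over 30 minutes at Ex 525/Em 590 nm.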

Assay [13] addresses T1, Hexokinase-4 (Homo sapiens) + Glucokinase regulatory protein (Homo sapiens). Description: qHTS assay for inhibitors of recombinant human GCK-GKRP interaction: ADP-Glo assay (AID 743206; active = well fitted curve in the direction sought with a large enough effect; an effect the other way counts as inactive or inconclusive;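 note: plate controls were DMSO plus enzyme for no effect and no enzyme for full effect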). In a few lines:
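GST-GCK and FLAG-GKRP (15 nM each in the dispensed mix, with 2 uM S6P) react with 0.4 mM ATP and 5 mM glucose (final) in Hepes pH 7.6 for 60 min at room temperature. ADP is measured by ADP-Glo luminescence.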

Assay [14] shares this target. Description: qHTS assay for inhibitors of recombinant human GCK-GKRP interaction: HTRF assay (AID 743207; active = well fitted curve in the direction sought with a large enough effect; an effect the other way counts as inactive or inconclusive;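 note: 0% = DMSO with GCK present and -100% = DMSO wells lacking GCK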). In a few lines: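 HTRF binding of 5 nM GST-GCK and 5 nM FLAG-GKRP with 2 uM S6P in pH 7.1 Hepes buffer (MgCl2, KCl, DTT, Tween 20, BSA). Anti-FLAG XL665 and anti-GST donor added, 60 min at room temperature; 665/615 nm read, normalized to with- and without-GCK controls.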

A short description of assay [15]: qHTS profiling for inhibitors of Plasmodium falciparum (3D7) proliferation (AID 743322).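 Note: infected erythrocytes exposed to compound for 72 h before lysis; 100% = DMSO vehicle wells and 0% = 0.29 µM artemisinin.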 As to conditions: P. falciparum 3D7 proliferation; at 28.7 µM (top of the series). In a few lines: as §1
Assay [16] in a line: qHTS profiling for inhibitors of Plasmodium falciparum (DD2) proliferation (AID 743323). As to conditions: lower = more inhibition; at 28.7 µM (top of the series). The gist of the method:
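SYBR Green fluorescence (ex 485, em 535 nm) of lysed cultures gives parasite DNA content; wells normalized to artemisinin (0.29 uM) and DMSO controls. Infected red cells: 0.3% parasitemia, 2.5% hematocrit, 72 h, 37 C.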

A short description of assay [17]: qHTS profiling for inhibitors of Plasmodium falciparum (HB3) proliferation (AID 743324; active = well fitted curve in the direction sought with a large enough effect; an effect the other way counts as inactive or inconclusive;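 note: 100% = DMSO vehicle wells and 0% = artemisinin-treated control wells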). As to conditions: Plasmodium falciparum HB3 blood-stage proliferation; at 28.7 µM (top of the series). In a few lines:
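P. falciparum HB3 grown in erythrocytes (0.3% parasitemia, 2.5% hematocrit final) with compound for 72 h at 37 C, 5% CO2. Parasite DNA detected by SYBR Green after saponin/triton lysis overnight; normalized to 0.29 uM artemisinin and DMSO.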

T1 sequence (P35557 whole entry, looked up): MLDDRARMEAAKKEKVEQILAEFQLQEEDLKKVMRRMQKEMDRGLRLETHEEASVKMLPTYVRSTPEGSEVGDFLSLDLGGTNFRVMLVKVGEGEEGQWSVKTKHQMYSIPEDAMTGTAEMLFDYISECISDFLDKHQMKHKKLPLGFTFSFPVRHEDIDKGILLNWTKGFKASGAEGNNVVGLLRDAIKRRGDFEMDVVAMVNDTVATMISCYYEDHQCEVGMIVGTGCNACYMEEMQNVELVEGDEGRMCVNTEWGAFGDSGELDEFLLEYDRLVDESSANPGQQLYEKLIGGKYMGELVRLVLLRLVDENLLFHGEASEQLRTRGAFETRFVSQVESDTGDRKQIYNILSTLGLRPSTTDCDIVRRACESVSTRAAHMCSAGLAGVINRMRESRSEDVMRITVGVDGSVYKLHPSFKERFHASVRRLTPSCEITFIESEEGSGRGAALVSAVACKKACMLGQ
T1 sequence (Q14397 whole entry, looked up): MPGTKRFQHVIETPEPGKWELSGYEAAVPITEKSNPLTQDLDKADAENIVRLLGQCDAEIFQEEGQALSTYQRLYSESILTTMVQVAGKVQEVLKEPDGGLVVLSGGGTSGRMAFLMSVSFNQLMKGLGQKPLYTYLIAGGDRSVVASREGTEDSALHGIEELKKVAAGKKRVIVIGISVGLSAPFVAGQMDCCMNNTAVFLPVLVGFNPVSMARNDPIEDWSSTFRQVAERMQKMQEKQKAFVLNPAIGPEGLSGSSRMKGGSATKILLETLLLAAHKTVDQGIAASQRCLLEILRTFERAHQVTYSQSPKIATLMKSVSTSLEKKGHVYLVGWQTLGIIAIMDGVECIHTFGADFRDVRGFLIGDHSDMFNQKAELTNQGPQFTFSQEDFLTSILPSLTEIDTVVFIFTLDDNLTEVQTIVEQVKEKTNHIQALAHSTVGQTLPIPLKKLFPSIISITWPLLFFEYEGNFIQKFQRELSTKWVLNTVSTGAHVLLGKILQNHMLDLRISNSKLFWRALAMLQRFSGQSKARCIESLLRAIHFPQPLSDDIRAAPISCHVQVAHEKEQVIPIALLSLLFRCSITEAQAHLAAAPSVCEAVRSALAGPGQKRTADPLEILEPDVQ

As to `C=C1C(=O)[C@@]23C(CC[C@@H]1[C@H]2O)[C@@]12CO[C@]3(O)[C@@H](O)[C@@H]1C(C)(C)CC[C@@H]2O` (stereo partly drawn), in [1], the parasite growth, % of DMSO control worked out at 33.5%. Also, the parasite growth remaining, % of DMSO control (lower = more inhibition) in assay [2] was 75.5%. For the same compound, in assay [3], the parasite growth, % of control (lower = inhibition) was 18.4%. In addition, in [4], the growth, % of control stood at 5.26%. Further, the cell viability, % of control (lower = more cytotoxic) in [5] worked out at 2.66%. For the same compound, the viability (% of control) in [6] was 2.13%. The Potency result in assay [7] is “inactive”. Moreover, the Potency is 7.43 µM (active) in assay [8], 6.62 µM (active) in assay [9] and 4.18 µM (active) in assay [10].

In the case of `C=CCc1ccc(O)c(-c2ccc(O)c(CC=C)c2)c1`, in assay [1], the parasite growth, % of DMSO control amounted to 22.1%. Besides, the parasite growth remaining, % of DMSO control (lower = more inhibition) in assay [2] came out at 75.6%. In addition, the growth, % of control in [4] was determined as 3.7%. In assay [5], the cell viability, % of control (lower = more cytotoxic) was determined as 34.9%. Further, the viability (% of control) in assay [6] is 21.1%. The Potency result in assay [11] was “inactive”.

In the case of `CCCCCN(C)CCC(O)(P(=O)(O)O)P(=O)(O)O`, the result in assay [12], in assay [13] and in assay [14] was inactive. The compound further returned a parasite growth, % of DMSO control in assay [1] of 92.2%. Further, the parasite growth remaining, % of DMSO control (lower = more inhibition) in [2] is 92.9%. In addition, the parasite growth, % of control (lower = inhibition) in assay [3] worked out at 114%. Besides, in assay [4], the growth, % of control was 90.7%. Also, the cell viability, % of control (lower = more cytotoxic) in assay [5] turned out to be 125%. For the same compound, in assay [6], the viability (% of control) was 102%. The Potency entry in [7], in assay [8], in assay [9] and in [10] was “inactive” in each case.

Compound `COC[C@@H](c1ccc(C(F)(F)F)cc1)N1CCN(C2(C)CCN(C(=O)c3c(C)ncnc3C)CC2)C[C@H]1C` yielded a parasite growth, % of DMSO control in assay [1] of 31.8%. The same compound yielded a parasite growth remaining, % of DMSO control (lower = more inhibition) in assay [2] of 84.7%. The parasite growth, % of control (lower = inhibition) in assay [3] is 21.5%. The same compound came in with a growth, % of control in assay [4] of 28.5%. Also, the cell viability, % of control (lower = more cytotoxic) in [5] came to 7.13%. In [6], the viability (% of control) is 6.85%. Moreover, the Potency result in [11] is “inactive”.

For the compound `CC(C)[C@H](CO)Nc1nc(Nc2ccc(C(=O)O)c(Cl)c2)c2ncn(C(C)C)c2n1`, the remaining parasite growth % (stronger effect = lower value) in assay [15] amounted to 41.8%. In assay [16], the activity, percent of control came to 35.2%. For the same compound, the remaining proliferation (% of control), lower = more inhibition in [17] came out at 28.6%. The growth, % of control in [4] turned out to be 18.3%. Further, in assay [5], the cell viability, % of control (lower = more cytotoxic) was determined as 9.58%. In assay [6], the viability (% of control) amounted to 5.62%. In addition, the Potency result in assay [11] was “inactive”.
